For two compounds, outcome and AC50 results are on record in PubChem BioAssay (EPA / NIEHS).

Values joined by “and” are separate entries in the source; they are usually repeats but may differ in a detail not shown here. Equal values may be shown once. More than one record can exist for a structure, and the calls need not agree. Active and inactive are the calls of the source. How the source made its calls: active means hit-call score of the fitted dose curve at least 0.9, where 1 is the maximum; inactive means score below 0.9.

A short description of assay [1]: ATG_E_Box_CIS: Attagene CIS-FACTORIAL HepG2 Assay for human Enhancer Box (E-box) (AID 2282936). Conditions: HepG2 E-box cis-reporter transcription, actives raise or lower the signal. The gist of the method:
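Multiplexed CIS reporter system in transiently transfected HepG2 cells measures native transcription factor activity. Reporter RNA after 24 h exposure is profiled by RT-PCR-capillary electrophoresis.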

Assay [2] can be described thus: ATG_M_61_CIS: Attagene CIS-FACTORIAL HepG2 Assay for M61 Transcription Factor (Internal Marker) (AID 2282937). Conditions: HepG2 Attagene CIS-FACTORIAL M61 internal marker reporter; actives raise or lower the signal. The gist of the method:
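Multiplexed reporter mRNA assay, HepG2 human hepatoma cells, 24 h treatment. Signal: FAM-labelled, HpaI-digested RT-PCR fragments by CE. Fit: bidirectional, baseline DMSO.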

Assay [3] can be described thus: ATG_EGR_CIS: Attagene CIS-FACTORIAL HepG2 Assay for human Early Growth Response 1 (EGR1) (AID 2282938). Conditions: HepG2 Attagene CIS-FACTORIAL EGR reporter mRNA; actives raise or lower the signal. The gist of the method:
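Multiplexed cis-reporter system in human hepatoma HepG2 cells, transiently transfected. Cells are dosed for 24 h; reporter transcripts are amplified, fluorescently tagged and sized by capillary electrophoresis, with DMSO as negative control.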

Assay [4] can be described thus: ATG_M_19_CIS: Attagene CIS-FACTORIAL HepG2 Assay for M19 Transcription Factor (Internal Marker) (AID 2282939). Conditions: HepG2 Attagene CIS-FACTORIAL M19 internal marker reporter; actives raise or lower the signal. The gist of the method: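 HepG2 cells transiently transfected with cis-regulated multiple reporter transcription units were dosed for 24 h; reporter mRNA was quantified by RT-PCR, 6-FAM primer-extension labelling, HpaI digestion and capillary electrophoresis, with bidirectional fitting against DMSO baseline.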

Assay [5] in a line: ATG_ERE_CIS: Attagene CIS-FACTORIAL HepG2 Assay for Estrogen Response Element (ERE) (AID 2282940). Conditions: HepG2 ERE cis-reporter, Attagene RNA transcript; actives raise or lower the signal. Summed up: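 HepG2 cells transiently transfected with cis-promoter-driven multiplexed reporter transcription units report endogenous TF activity. After 24 h compound exposure, reporter mRNA is quantified by RT-PCR with capillary electrophoresis fluorescence; bidirectional fitting versus DMSO baseline.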

Assay [6] in a line: ATG_Ets_CIS: Attagene CIS-FACTORIAL HepG2 Assay for human Erythroblast Transformation Specific (ETS) (AID 2282941). Conditions: HepG2 ETS cis-reporter transcription, actives raise or lower the signal. The gist of the method:
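After transient cis-reporter transfection, HepG2 cells receive test chemical for 24 h. Reporter mRNA levels, measured by RT-PCR and capillary electrophoresis fluorescence, are analysed bidirectionally relative to the DMSO baseline.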

Assay [7] deals with Hepatocyte nuclear factor 3-beta (Homo sapiens) (UniProt Q9Y261). In words: ATG_FoxA2_CIS: Attagene CIS-FACTORIAL HepG2 Assay for human Forkhead box A2 (FOXA2) (AID 2282942). Conditions: HepG2 cis-reporter transcription factor activity, 24 h; actives raise or lower the signal. Summed up:
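Multiplexed cis-element reporter assay in transiently transfected HepG2. Twenty-four hours post-dosing, RNA was reverse-transcribed, amplified, FAM-labelled, HpaI-digested and separated by CE. Activity gain or loss relative to DMSO.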

Assay [8] in a line: ATG_FoxO_CIS: Attagene CIS-FACTORIAL HepG2 Assay for human Forkhead box O (FoxO) (AID 2282943). Conditions: HepG2 Attagene cis-reporter, FoxO element, mRNA; actives raise or lower the signal. Summed up:
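Values reflect reporter mRNA induction or loss in HepG2 cells 24 h post-dosing, fitted bidirectionally with DMSO as negative control and baseline. Detection used RT-PCR and fluorescence capillary electrophoresis.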

A short description of assay [9]: ATG_GATA_CIS: Attagene CIS-FACTORIAL HepG2 Assay for human GATA Binding Protein (AID 2282944). Conditions: HepG2 GATA cis-element reporter, Attagene multiplex mRNA; actives raise or lower the signal. The gist of the method:
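HepG2 cells transiently transfected with multiplexed cis-element reporter units reflecting endogenous transcription factor activity; reporter mRNA measured after 24 h dosing by RT-PCR, 6-FAM labeling, HpaI digestion and capillary electrophoresis. Bidirectional fitting versus DMSO baseline.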

Assay [10] is described as follows: ATG_GLI_CIS: Attagene CIS-FACTORIAL HepG2 Assay for human Zinc Finger Protein GLI1 (AID 2282945). Conditions: HepG2, Attagene cis-factorial reporter mRNA, GLI element; actives raise or lower the signal. Summed up: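 HepG2 cells transiently transfected with cis-promoter multiplexed reporter units report endogenous transcription factor activity. After 24 h chemical exposure, reporter mRNA was quantified by RT-PCR, 6-FAM labelling, HpaI digestion and capillary electrophoresis, with bidirectional fitting against DMSO.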

The nature of assay [11]: ATG_GRE_CIS: Attagene CIS-FACTORIAL HepG2 Assay for human Glucocorticoid Response Elements (GRE) (AID 2282947). Conditions: HepG2 GRE cis-reporter, Attagene multiplex mRNA; actives raise or lower the signal. Summed up:
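Following 24 h chemical exposure of transiently transfected HepG2 cells, total RNA was reverse-transcribed and reporter cDNA amplified, fluorescently labelled and sized by capillary electrophoresis. Signal gain or loss was fitted relative to DMSO vehicle.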

Assay [12] is described as follows: ATG_ISRE_CIS: Attagene CIS-FACTORIAL HepG2 Assay for human Interferon Regulatory Factor 1 (IRF1) binding to an Interferon-Stimulated Response Element (ISRE) (AID 2282948). Conditions: HepG2 ISRE cis-reporter (Attagene), mRNA transcription readout; actives raise or lower the signal. The gist of the method:
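Quantitation relies on labelled RT-PCR fragments separated by capillary electrophoresis. Human HepG2 cells bearing cis-promoter reporter constructs were treated 24 h; DMSO served as baseline for bidirectional fitting.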

The nature of assay [13]: ATG_M_32_CIS: Attagene CIS-FACTORIAL HepG2 Assay for M32 Transcription Factor (Internal Marker) (AID 2282949).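 Further: background control marker of the multiplexed CIS panel rather than a real target.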 Conditions: HepG2 Attagene cis-factorial M32 reporter, mRNA; actives raise or lower the signal. Summed up:
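HepG2 cells transiently transfected with multiplexed cis-regulated reporter units, dosed 24 h. Reporter mRNA quantified by RT-PCR, 6-FAM labelling, HpaI digestion and capillary electrophoresis; bidirectional fit vs DMSO.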

Assay [14] is described as follows: ATG_M_06_CIS: Attagene CIS-FACTORIAL HepG2 Assay for M06 Transcription Factor (Internal Marker) (AID 2282950). Conditions: HepG2 Attagene CIS-FACTORIAL M06 internal marker reporter; actives raise or lower the signal. The gist of the method: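 HepG2 cells transiently transfected with cis-regulated multiple reporter transcription units were exposed to chemical for 24 h; reporter mRNA was quantified by RT-PCR, 6-FAM primer labelling, HpaI digestion and capillary electrophoresis, fitted bidirectionally against DMSO.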

Assay [15] addresses Hypoxia-inducible factor 1-alpha (Homo sapiens) (UniProt Q16665). Description: ATG_HIF1a_CIS: Attagene CIS-FACTORIAL HepG2 Assay for human Hypoxia Inducible Factor 1 (HIF1A) (AID 2282951). Conditions: HepG2 Attagene cis-factorial HIF1a reporter transcription; actives raise or lower the signal. The gist of the method: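 Cis-element reporter constructs were transiently transfected into HepG2 cells, which were treated for 24 h; reporter RNA was reverse-transcribed, amplified, labelled and resolved by capillary electrophoresis.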

Assay [16] has as its target Hepatocyte nuclear factor 6 (Homo sapiens) (UniProt Q9UBC0). Description: ATG_HNF6_CIS: Attagene CIS-FACTORIAL HepG2 Assay for human Hepatocyte Nuclear Factor 6 (HNF6) (AID 2282952). Conditions: HepG2 Attagene cis-factorial HNF6 reporter transcription; actives raise or lower the signal. The gist of the method:
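HepG2 cells transiently transfected with cis-element-driven multiplexed reporter units measuring endogenous transcription factor activity. After 24 h exposure, reporter mRNA quantified by RT-PCR, FAM-labelled fragments and capillary electrophoresis; bidirectional fitting versus DMSO.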

Assay [17] concerns the target Heat shock factor protein 1 (Homo sapiens) (UniProt Q00613). Description: ATG_HSE_CIS: Attagene CIS-FACTORIAL HepG2 Assay for human Heat Shock Transcription Factor 1 (HSE) (AID 2282953). Conditions: HepG2 HSE cis-reporter, Attagene RNA transcription; actives raise or lower the signal. The gist of the method: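 HepG2 cells transiently transfected with multiple reporter transcription units under cis-regulatory promoter control, measuring endogenous transcription factor activity. After 24 h chemical exposure, reporter mRNA quantified by RT-PCR, fluorescent labelling, HpaI digestion and capillary electrophoresis; bidirectional fit versus DMSO.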

Assay [18] in a line: ATG_MRE_CIS: Attagene CIS-FACTORIAL HepG2 Assay for human Metal Responsive Element (MRE) (AID 2282954). Conditions: HepG2 MRE cis-reporter transcription, Attagene multiplex; actives raise or lower the signal. Summed up:
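Step one: transfect HepG2 with cis-regulated reporter units. Step two: dose 24 h. Step three: isolate RNA, RT-PCR, 6-FAM label, HpaI digest, capillary electrophoresis. Fit bidirectionally to DMSO.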

Assay [19] concerns the target Paired box protein Pax-6 (Homo sapiens) (UniProt P26367). Description: ATG_Pax6_CIS: Attagene CIS-FACTORIAL HepG2 Assay for human Paired Box 6 (PAX6) (AID 2282956). Conditions: HepG2 CIS-FACTORIAL PAX6 reporter transcription, RNA readout; actives raise or lower the signal. The gist of the method: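 After twenty-four hours of chemical exposure, transfected HepG2 cells are harvested for RNA. Cis-promoter reporter transcripts are amplified, fluorescently labelled and sized by capillary electrophoresis, with gain and loss of signal scored against DMSO.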

Assay [20] in a line: ATG_PBREM_CIS: Attagene CIS-FACTORIAL HepG2 Assay for human Phenobarbital-responsive Enhancer Module (PBREM) (AID 2282955). Conditions: HepG2 PBREM cis-reporter, Attagene multiplexed transcription; actives raise or lower the signal. Summed up: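 Multiplexed cis-reporter readout in human hepatoma HepG2 cells; PBREM-regulated transcript quantified after 24 h exposure by fluorescent RT-PCR fragment analysis. Signal changes up or down fitted relative to DMSO.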

Heat shock factor protein 1 (Homo sapiens), sequence (Q00613 whole entry, looked up): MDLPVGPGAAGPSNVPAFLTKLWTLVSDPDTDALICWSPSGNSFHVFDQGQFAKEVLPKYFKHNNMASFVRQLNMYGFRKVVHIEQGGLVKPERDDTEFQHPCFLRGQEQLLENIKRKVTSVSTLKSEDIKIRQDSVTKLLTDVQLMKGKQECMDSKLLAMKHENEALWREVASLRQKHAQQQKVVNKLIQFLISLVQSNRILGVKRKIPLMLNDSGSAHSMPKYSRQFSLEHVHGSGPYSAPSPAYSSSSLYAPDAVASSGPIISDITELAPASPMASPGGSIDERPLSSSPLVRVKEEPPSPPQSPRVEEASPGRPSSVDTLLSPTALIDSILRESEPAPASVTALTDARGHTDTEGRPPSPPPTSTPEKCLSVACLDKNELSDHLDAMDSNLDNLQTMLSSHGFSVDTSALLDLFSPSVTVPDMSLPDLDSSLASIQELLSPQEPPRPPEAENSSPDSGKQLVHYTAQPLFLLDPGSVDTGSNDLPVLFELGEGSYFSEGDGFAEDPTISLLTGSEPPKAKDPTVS
Paired box protein Pax-6 (Homo sapiens), sequence (P26367 whole entry, looked up): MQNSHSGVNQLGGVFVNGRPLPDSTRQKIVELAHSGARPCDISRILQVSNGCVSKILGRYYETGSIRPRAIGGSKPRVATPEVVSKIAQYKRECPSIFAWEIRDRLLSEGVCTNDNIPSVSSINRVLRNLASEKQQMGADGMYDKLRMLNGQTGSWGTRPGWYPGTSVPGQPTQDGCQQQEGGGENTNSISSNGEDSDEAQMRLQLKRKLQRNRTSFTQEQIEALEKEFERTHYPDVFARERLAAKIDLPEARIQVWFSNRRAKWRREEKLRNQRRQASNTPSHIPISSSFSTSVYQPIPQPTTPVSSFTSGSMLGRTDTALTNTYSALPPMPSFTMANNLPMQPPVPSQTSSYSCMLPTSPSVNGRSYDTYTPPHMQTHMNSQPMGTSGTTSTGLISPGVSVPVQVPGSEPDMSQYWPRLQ
Hepatocyte nuclear factor 3-beta (Homo sapiens), sequence (Q9Y261 whole entry, looked up): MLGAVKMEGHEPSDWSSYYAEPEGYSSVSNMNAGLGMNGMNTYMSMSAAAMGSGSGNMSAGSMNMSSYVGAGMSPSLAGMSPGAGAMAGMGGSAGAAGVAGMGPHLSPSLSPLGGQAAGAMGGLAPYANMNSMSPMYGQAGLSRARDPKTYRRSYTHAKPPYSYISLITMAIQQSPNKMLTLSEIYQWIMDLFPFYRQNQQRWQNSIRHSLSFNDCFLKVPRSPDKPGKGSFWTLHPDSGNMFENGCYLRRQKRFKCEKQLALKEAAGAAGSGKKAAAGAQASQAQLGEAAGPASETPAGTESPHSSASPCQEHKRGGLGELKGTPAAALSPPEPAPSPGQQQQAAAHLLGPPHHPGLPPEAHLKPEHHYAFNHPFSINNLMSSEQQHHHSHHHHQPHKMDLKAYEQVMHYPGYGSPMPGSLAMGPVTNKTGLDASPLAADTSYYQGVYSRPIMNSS
Hypoxia-inducible factor 1-alpha (Homo sapiens), sequence (Q16665 whole entry, looked up): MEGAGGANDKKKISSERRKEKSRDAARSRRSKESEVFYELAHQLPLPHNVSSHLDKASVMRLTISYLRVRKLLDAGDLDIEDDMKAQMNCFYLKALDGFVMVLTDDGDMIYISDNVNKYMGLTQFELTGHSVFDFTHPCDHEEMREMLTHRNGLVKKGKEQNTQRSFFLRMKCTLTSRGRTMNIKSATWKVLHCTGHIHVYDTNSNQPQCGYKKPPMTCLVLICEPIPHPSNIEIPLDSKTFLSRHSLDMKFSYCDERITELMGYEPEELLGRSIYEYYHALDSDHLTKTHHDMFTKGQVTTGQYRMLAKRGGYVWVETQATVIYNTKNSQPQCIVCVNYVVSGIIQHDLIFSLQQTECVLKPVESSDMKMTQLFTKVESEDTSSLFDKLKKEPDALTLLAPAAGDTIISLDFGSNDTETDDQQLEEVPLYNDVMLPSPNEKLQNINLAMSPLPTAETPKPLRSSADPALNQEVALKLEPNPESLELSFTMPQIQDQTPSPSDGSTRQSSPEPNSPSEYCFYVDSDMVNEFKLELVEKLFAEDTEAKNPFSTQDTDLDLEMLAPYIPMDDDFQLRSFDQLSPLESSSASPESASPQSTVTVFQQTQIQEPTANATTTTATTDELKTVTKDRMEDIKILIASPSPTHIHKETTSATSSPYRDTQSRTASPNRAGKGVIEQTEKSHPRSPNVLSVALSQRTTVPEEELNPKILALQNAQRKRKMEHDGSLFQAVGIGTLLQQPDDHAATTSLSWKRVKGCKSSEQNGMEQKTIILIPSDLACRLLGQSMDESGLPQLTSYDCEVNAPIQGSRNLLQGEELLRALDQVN
Hepatocyte nuclear factor 6 (Homo sapiens), sequence (Q9UBC0 whole entry, looked up, the tested form may be a part): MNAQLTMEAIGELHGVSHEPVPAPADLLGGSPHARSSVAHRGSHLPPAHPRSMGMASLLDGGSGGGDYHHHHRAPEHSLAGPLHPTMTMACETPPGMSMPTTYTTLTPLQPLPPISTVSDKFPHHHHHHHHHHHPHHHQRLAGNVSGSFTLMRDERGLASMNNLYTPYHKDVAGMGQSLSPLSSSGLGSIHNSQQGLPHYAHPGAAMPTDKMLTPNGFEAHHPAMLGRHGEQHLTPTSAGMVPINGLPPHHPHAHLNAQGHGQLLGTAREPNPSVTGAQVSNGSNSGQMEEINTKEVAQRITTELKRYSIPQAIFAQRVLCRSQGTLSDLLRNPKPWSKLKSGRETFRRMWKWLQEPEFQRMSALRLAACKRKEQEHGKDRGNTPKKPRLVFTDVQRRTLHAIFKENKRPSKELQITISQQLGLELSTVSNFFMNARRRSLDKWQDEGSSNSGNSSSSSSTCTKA

For the compound `Cc1cccc(C)c1N`, the result in assay [1], in [2], in [3], in assay [4], in assay [5] and in assay [6] was inactive. Besides, the compound was classed as inactive in assay [7], in assay [8], in assay [9], in assay [10], in [11] and in assay [12]. Further, the outcome in assay [13], in assay [14], in assay [15], in assay [16], in assay [17] and in assay [18] was inactive. Besides, the call in [19] was inactive.
The term AC50 denotes the concentration at which the activity in the assay is half-maximal. Take `CCC(=O)O[C@H]1CC[C@H]2[C@@H]3CCC4=CC(=O)CC[C@]4(C)[C@H]3CC[C@]12C`: the result in [1], in assay [2], in assay [4], in assay [6], in assay [7] and in assay [8] was inactive. Further, the outcome in [9], in assay [10], in assay [11], in [12], in [13] and in assay [14] was inactive. Further, the call in assay [15], in [16], in assay [20] and in assay [19] was inactive. Besides, the AC50 is 100 µM (active) and 77.1 µM (active) and 129 µM (active) in assay [3]; 9.04 nM (active) and 9.14 nM (active) and 8.84 nM (active) in assay [5]; 187 µM (active) in assay [7]; 135 µM (active) and 185 µM (active) in [8]; 140 µM (active) in assay [9]; 157 µM (active) in [11]. Moreover, the AC50 was 100 µM (active) and 131 µM (active) in assay [12]; 100 µM (active) and 122 µM (active) in assay [15]; 169 µM (active) and 187 µM (active) in assay [16]; 159 µM (active) [middle of 4 runs] in assay [17]; 136 µM (active) [middle of 4 runs] in assay [18]; 136 µM (active) and 100 µM (active) in assay [20]. Moreover, in assay [19], the AC50 was 132 µM (active) and 100 µM (active).
